The values below come from the supplement of paper PMC6555819.

This experiment has as its system VDR:RXRa (NR concentration 270 nM, RXRa partner concentration 90 nM). The experiment is described as follows: PBM binding z-score (relative to random genomic background probes); higher = stronger binding; sequences stand for … in GC…GCGATTGACAGCGTAGAATGAAGG
The protocol: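 Protein-binding microarray (Agilent 4x180K custom design, double-stranded 60-nt probes: 5' GC cap, 34-nt variable region, 24-nt constant primer region; full probe sequence given). Purified or IVT nuclear receptor:RXRα heterodimers (3:1 NR:RXRα, mostly 270:90 nM) or homodimers were incubated for 1 h in PBS with 2% milk and no ligand, then detected with Alexa488 antibodies. Fluorescence from o1-orientation probes (~5 replicates averaged) was converted to z-scores against 500 random hg19 background probes. Variable regions are seed direct-repeat (DR0–DR5) sites, all their single-nucleotide variants and half-site ablations.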
GCGACTGGGGCAAAGCAGGTTACCATTAGGTTGG: the PBM binding z-score is -0.0809. Then TCAGACAGGTCAAGGTAACTCAGGTACGCAGTCG, with 3.09; and CCTTACGGGTCACTGACAGGTTCTAGCATTTGGA, with 3.36. On to CCAGACAGGTGAGAAGGTTACTCAGCCTCGATTA, for which the PBM binding z-score worked out at 0.635. ACTATTAGTTGACTTAGGGCAAACGATACGACGC gave a PBM binding z-score of 0.55.

In turn, CCTACTGGGCCATTCAGAGGTCATTGAGCATATG gave a PBM binding z-score of 4.17. Next, GATACAGGGTCAGCTAGAGGCCAGAGTATGGAAA: 3.33; CCTACAGGGCCATTCAGAGGTCATTGATCATATG: 4.57; CCTGCTAGGTCAATGGTCAGGTAAAGCAGCTCGC: 0.722. On to ACGGACAGGTGATGAAGGTAACTCAGGCTATCAT, for which the PBM binding z-score came out at 0.367.

GCTGCTAGGTCAACTGATGGTCAGATAAAGCTCG: the PBM binding z-score is 1.82. In the case of TCATATAGGTAAAGGTGAAAGACGAACGATATGA, the PBM binding z-score is 0.914. TAGCCTAGGTCATGGGCTAGTATACCACGCGAAC registered a PBM binding z-score of 1.72. In turn, TCATATAGGTAAACAGGTGAAAGTACGTAAGTTA had a PBM binding z-score of 1.48. As for CCTCGGAGGACAACAGAAGGTCAGAGCTGCCAGA, the PBM binding z-score amounted to 1.35. Next, ACTATTAGTTGAATTAGGGCAACCGATACGACGC: 0.274. Next, TCATATAGGTGATACAGGTGAAAGTCGGCATCTA: 1.19. For the sequence CAGACTAGGTCACGAAAGGTCAAAGTCGAATGAC, the PBM binding z-score amounted to 6.8.

ATCTCTAGGTAAACTTCAGTGAAAGATCGATAGA showed a PBM binding z-score of 0.36. CAAACTATGTCAAGAGGTCAAAGTCCGCTTCCCG registered a PBM binding z-score of 5.15.

ATCTCTAGGTAATAAGTTCAGTGAAAGAGAGGAC: the PBM binding z-score amounted to 1.9. CGAACTAGGTCAGAACAGGCCAGTGAAGGATGAT registered a PBM binding z-score of 0.281. Then CTCGAACGGTCGTGCTCAGGTGAGTATACCAAAC, with -0.344; and GGAACGAGGGCAAAGTTGATGGCATCTGTCGACG, with 1.51. Regarding ACTTACGGGTCGACGAGGTTATAGCACGCGTATA, the PBM binding z-score was determined as 6.05. CGTCCAAGGTCAAAGGTCAGTGATGAGATGACGG registered a PBM binding z-score of 6.62. Next, ATCGGAAGGTCGACGAGGTGAGTATACACCGTTT: 3.87; ACTTACGGGTCAAAGAGGTTATAGCACGCGTATA: 7.09; AGAATGAGGTTATACGTAGATTAGGGAAGAAAGT: 1.44. With CCTACTGGGCCAGAGGTCATTGATTCCAATGCTC, the PBM binding z-score was determined as 4.47. Consider CCTGCTTGGTCAATGGTCAGCTAAAGCAGCTCGC, for which the PBM binding z-score is -0.576.

On to TCTTGTAGATCAACAGGAGGTTAAGAGAGATCGA, for which the PBM binding z-score was 0.733. GCTTGTAGATCAAGGTTAAGACAGACTAAGCTAA registered a PBM binding z-score of 0.166. The sequence TCTTGCAGATCAGCAGGTTAAGAAAGCTGGCCAA showed a PBM binding z-score of -0.0921. For GCTATGAGTTGAAAGGGCAACCGAATGATTCTCG, the PBM binding z-score worked out at 1.2. Next, AGAATGAGGGTATACGTAGATCAGGGAAGAAAGT: 0.239; ATATGTTGGTTACATCCGGGTCATTCAGGCTATG: 3.42; TCTTGTAGGTCAGCAGGTTAAGAAAGCTGGCCAA: 3.54. Next, TCGAGTAGGTTAGTCGGGGCATGCAGCCAACATA: 1.24; CGAACTAGGTCAGAACAGGGCAGTGAAGGATGAT: 0.903.
